Results reported in PubChem BioAssay (Tox21).
Results filed as inconclusive are left out. Entries that show only a call come without a potency. Calls of active or inactive are those of the source. Calls come from the whole dose curve.

Biological target: Beta-2 adrenergic receptor (Homo sapiens) (UniProt P07550)
Assay: Adrenergic beta2 receptor (ADRB2) small molecule agonists, cell-based qHTS assay (AID 1963593);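 note: CHO cells stably overexpressing human ADRB2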
Conditions: CHO-ADRB2 cells, cAMP HTRF, 30 min; series mostly up to 92.4 µM
Procedure, shortened: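 CHO cells stably over-expressing ADRB2 were plated overnight at 37C, then dosed with compounds plus a stimulation mix containing 100uM IBMX and 25uM Ro-20-1724 for 0.5hr at room temperature. cAMP was measured by HTRF competition, 1hr.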

Sequence of Beta-2 adrenergic receptor (Homo sapiens) (P07550 whole entry, looked up): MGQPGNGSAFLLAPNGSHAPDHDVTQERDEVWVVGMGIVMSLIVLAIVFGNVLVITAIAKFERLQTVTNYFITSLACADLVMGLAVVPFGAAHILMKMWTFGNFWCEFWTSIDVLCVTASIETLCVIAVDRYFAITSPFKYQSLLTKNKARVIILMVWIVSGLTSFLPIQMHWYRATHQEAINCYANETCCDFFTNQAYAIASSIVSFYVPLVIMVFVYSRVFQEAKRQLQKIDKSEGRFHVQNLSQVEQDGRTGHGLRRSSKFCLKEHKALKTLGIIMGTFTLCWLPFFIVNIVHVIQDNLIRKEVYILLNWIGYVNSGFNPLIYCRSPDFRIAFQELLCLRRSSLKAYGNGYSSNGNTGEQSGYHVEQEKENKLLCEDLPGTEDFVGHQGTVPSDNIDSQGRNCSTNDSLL

| SMILES | Potency |
| --- | --- |
| CCCCCCOC(=O)C(C)CC (configuration not stated) | inactive |
| OCC(CO)N[C@H]1C[C@](O)(CO)[C@@H](O)[C@H](O)[C@H]1O | inactive |
| CCO[Si](C)(OCC)OCC | inactive |
| CC(C)(C)OC=O | inactive |
| CC(C)CCCCOC(=O)c1ccccc1C(=O)OCCCCC(C)C | inactive |
| [K+] | inactive |
| CC(C)c1ccccc1O | inactive |
| O=C(O)c1cc(C(=O)O)cc([N+](=O)[O-])c1 | inactive |
| CC(C)CCCO | inactive |
| C=CCOC(=O)CCCCCCCC | inactive |
| OCC(O)CN1CCN(c2ccccc2)CC1 (configuration not stated) | inactive |
| O=C(O)Cc1ccc(CCNS(=O)(=O)c2ccc(Cl)cc2)cc1 | inactive |
| ClC/C=C\CCl | inactive |
| Cc1ccc(C(=O)C(=O)O)cc1C | inactive |
| CC(=O)c1cccc([N+](=O)[O-])c1 | inactive |
| O=C(O)CSCC(=O)NC1CCSC1=O (configuration not stated) | inactive |
| CC(=O)OCCN(CCOC(C)=O)c1ccc(N=Nc2ccc([N+](=O)[O-])cc2C#N)cc1 | inactive |
| CC(C#N)(CCC(=O)O)N=NC(C)(C#N)CCC(=O)O (configuration not stated) | inactive |
| C=C(C)C(=O)OCCCCCCOC(=O)C(=C)C | inactive |

| SMILES | Potency |
| --- | --- |
| CCc1cccc(CC)c1NC(=O)C(=O)O | inactive |
| O=C(/N=N/C(=O)OCc1ccccc1)OCc1ccccc1 | inactive |
| C[C@@H](O)[C@H]1C(=O)N2C(C(=O)O)=C(SCCN=CN)C[C@H]12 | inactive |
| COCCCC/C(=N\OCCN)c1ccc(C(F)(F)F)cc1 | inactive |
| CC(COC(=O)c1ccccc1)OC(=O)c1ccccc1 (configuration not stated) | inactive |
| CCOC(=O)c1cccc(N)c1 | inactive |
| O=Cc1ccc(C(=O)O)cc1 | inactive |
| CC12CC3CC(C)(C1)CC(N)(C3)C2 | inactive |
| COc1nc(N)nc2nc[nH]c12 | inactive |
| CC(C)(C)c1nnc(NS(=O)(=O)c2ccc(N)cc2)s1 | inactive |
| O=C1C(c2[nH]c3ccc(S(=O)(=O)O)cc3c2O)=Nc2ccc(S(=O)(=O)O)cc21 | inactive |
| CC(N)CN (configuration not stated) | inactive |
| Cc1cn([C@H]2C[C@H](F)[C@@H](CO)O2)c(=O)[nH]c1=O | inactive |
| CC1CCC(C(C)(C)O)CC1 (configuration not stated) | inactive |
| CC1=NN(c2ccc(S(=O)(=O)O)cc2)C(=O)C1 | inactive |
| Nc1ncnc2c1ncn2[C@@H]1O[C@H](COP(=O)(O)O)[C@@H](O)[C@H]1O | inactive |
| Cc1ccc(S(=O)(=O)NC(=O)NC2CCCC2)cc1 | inactive |
| CCCCCCCCCCCCCCCCC | inactive |
